Source: PubChem BioAssay (several laboratories)
BoNT-A LC inh2 – inhibitors of Botulinum neurotoxin A light chain protease | inhibition, % at 10 µM | AID 588499 | hit rate 0.17% among 360,000 | multiplex microsphere protease substrate cleavage, flow cytometry
MazF activator – MazEF (E. coli) toxin RNase activation; FAM/BHQ RNA-DNA oligo cleavage fluorescence, 5 h; activation, % at 20 µM; hit rate 0.32% among 350,000; P0AE70; in the data active = activation above about 50%
Target sequence (P0AE70 whole entry, looked up): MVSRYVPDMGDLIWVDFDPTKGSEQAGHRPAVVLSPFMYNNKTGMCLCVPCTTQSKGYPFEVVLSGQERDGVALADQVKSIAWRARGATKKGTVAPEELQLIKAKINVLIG
BoNT F protease – blocks Botulinum neurotoxin F light chain protease; Multiplex microsphere protease cleavage assay, flow cytometry; inhibition, % at 10 µM; hit rate 0.22% among 360,000; AID 588497; in the data active = inhibition above about 35%, passing the limit was not always enough; inconclusive = no clear call, values can overlap the other calls
Anthrax LF prot – anthrax lethal factor protease inhibition | AID 588501 | hit rate 0.12% among 360,000 | P15917 | inhibition, % at 10 µM | multiplex microsphere protease cleavage assay, LF
Bead autofluor – counter-screen for toxin protease inhibitors: compound fluorescence; compound autofluorescence counterscreen, microsphere flow cytometry; active compounds read high; hit rate 3.1% among 360,000; fluorescence intensity (no concentration beside the values); in the data active = fluorescence intensity above about 16000; inconclusive = no clear call, values can overlap the other calls
Large screens that a line does not name were inactive. Sampled rows, rich in hits. Any-hit rate of the full collection: about 3.6%. Cut-off read from the data, not from the text of the source, unless noted: active = inhibition above about 30%; inconclusive = no clear call, values can overlap the other calls; inactive = below that.

O=C(c1ccc(Cl)s1)N1CCc2ccccc21	Bead autofluor 20271
CSc1nc(N2CCOCC2)c2ccccc2n1	Bead autofluor 23367
Cc1ccc(Cn2nc(C(=O)Nc3ccc(Br)cc3)cc2C)cc1	none
Cc1ncoc1C(=O)Nc1ccc(Oc2ccccc2)cc1	Bead autofluor 19937
O=C1CC(NNC(=O)c2ccc(Br)cc2)C(=O)N1 (stereo not given)	BoNT F protease 43
O=C(NCC(=O)N1CCN(C/C=C/c2ccccc2)CC1)c1ccc(OC(F)F)cc1	none
Cn1c(=O)[nH]c(=O)c2c1nc(Br)n2CCSc1nnnn1-c1ccccc1	none
O=C(CSc1nnc(Cc2cccs2)n1Cc1ccco1)Nc1cc(Cl)cc(Cl)c1	none
Cc1ccc(S(=O)(=O)Nc2cc3c(cc2N2CCOCC2)n(C)c(=O)c(=O)n3C)cc1	none
CCCCNC(=O)Nc1ccc2c(c1)N(C)C(=O)c1ccccc1S2	none
COc1ccc(CN2CCN(S(=O)(=O)c3ccc(F)cc3)CC2)c(OC)c1OC	Bead autofluor 21826
CC(=O)N/C(=C\c1ccccc1)C(=O)OCC(=O)Nc1ccc(C)c(S(=O)(=O)N(C)C)c1	none
CCCn1cnc2cc(NCc3cccc(OC)c3O)ccc21	Bead autofluor 19022
Cc1cc(C)c(C#N)c(N2CCN(Cc3ccccc3)CC2)n1	Bead autofluor 23816
O=C(c1ccccc1F)N(Cc1cccnc1)Cc1cc2cc3c(cc2[nH]c1=O)OCCO3	none
Cc1c(CCC(=O)O)c(=O)n2c([nH]c3ccccc32)c1C#N	Bead autofluor 20757
Cc1ccc(OCC(=O)N2CCN(C(=O)Cc3ccccc3)CC2)cc1	none
CCCCOc1cccc(C2C(C(=O)c3ccc(C)o3)=C(O)C(=O)N2c2nnc(C)s2)c1 (stereo not given)	MazF activator 154
O=C(/C=C/c1ccc(Cl)c(Cl)c1)NCc1ccco1	BoNT F protease 35
O=C(Nc1nc(-c2ccccc2)ns1)c1cccs1	Bead autofluor 22042
Nc1nc(N)c2cc(S(=O)(=O)c3ccc4ccccc4c3)ccc2n1	MazF activator 53
CC(=O)c1cccc(OCC(O)CN2CCN(C(=O)c3ccco3)CC2)c1 (stereo not given)	none
CCn1c(CC(=O)Nc2ccc(C)cc2)nnc1SCC(=O)NCCc1ccccc1	Bead autofluor 24526
O=C(NCc1ccc(F)cc1)c1cc(C2CCCN(C(=O)C3CCCCC3)C2)on1 (stereo not given)	none (no result: MazF activator)
Cc1ccc2cc(C(c3nnnn3Cc3ccccc3)N3CCc4ccccc43)c(=O)[nH]c2c1C (stereo not given)	Bead autofluor 20150
COc1cc(/C=C/C=C2/CC/C(=C/C=C/c3ccc(O)c(OC)c3)C2=O)ccc1O	BoNT-A LC inh2 39, Anthrax LF prot 34
COC(=O)C1=C(C)NC(=O)NC1c1ccc(OC)c(OC)c1 (stereo not given)	none
CCCCn1c(O)c(C(CC)=Nc2ccc(C(=O)O)cc2)c(=O)[nH]c1=O	none
O=C(NCCN1CCCCC1)Nc1ccccc1	Bead autofluor 24890
O=C(O)C1C2C=CC(C2)C1C(=O)N1CCOCC1 (stereo not given)	none
COc1cccc(C(=O)Nc2ncc3c(n2)CC(c2ccc(OC)cc2OC)CC3=O)c1 (stereo not given)	BoNT-A LC inh2 inconclusive, Bead autofluor 24133
O=C1COC(c2ccccc2)=CN1Cc1ccccc1	none
CSc1nc2ccc(NS(=O)(=O)c3ccc(Cl)s3)cc2s1	none
CC(=O)c1ccc(NC(=O)c2ccc3nc(-c4ccco4)c(-c4ccco4)nc3c2)cc1	BoNT F protease inconclusive
C=CCn1c(CCNC(=O)c2ccccc2F)nnc1SCC(=O)Nc1ccccc1F	none
CCOC(=O)/C(C(N)=NCc1ccco1)=C(/O)c1ccccc1	Bead autofluor 23453
COCC(=O)NC1CCN(C(=O)Nc2ccc(Br)cc2)CC1	Bead autofluor 16587
Cn1c(CNC(=O)c2cccs2)nnc1SCC(=O)Nc1ccc(Cl)cc1	BoNT-A LC inh2 inconclusive, Bead autofluor 21585
COc1cc(NC(=O)c2ccc3c(c2)OCCO3)ccc1NC(=O)c1ccccc1Cl	none
COc1ccc(CC(=O)Oc2ccc(Cl)cc2Br)cc1S(=O)(=O)N1CCOCC1	none
Cc1c(Cc2ccccc2)sc(NC(=O)c2ccco2)c1C(N)=O	none
CC(C)(C)c1cc(CCC(=O)NCc2ccccn2)cc(C(C)(C)C)c1O	none
S=c1nc(Cc2ccc(Cl)cc2)[nH]c2ccccc12	none
CC1CCN(c2nc3nonc3nc2N2CCC(C)CC2)CC1	BoNT-A LC inh2 inconclusive, Bead autofluor 21212
COc1ccc(NC(=O)C2C3C=CC(C3)C2C(=O)NCc2ccco2)cc1 (stereo not given)	Bead autofluor 16864
Cc1c(C(=O)Nc2nccs2)oc2ccc(Br)cc12	none
Cc1ccc(C(C)(C)NC(=O)C2CCC(=O)N(CC3CCCCC3)C2)cc1 (stereo not given)	none
COc1ccccc1N1CCN(Cc2ccco2)CC1	none
O=C(c1ccc(C(=O)N2CCCc3ccccc32)s1)N1CCCc2ccccc21	none
COCCNC(=O)C1(C)CCCN(CCOc2ccc(Cl)cc2)C1 (stereo not given)	none (no result: MazF activator)
